Outcome and AC50 data for 29 molecules are collected here from PubChem BioAssay (EPA / NIEHS).

Where “and” joins values, the source holds several entries; their conditions need not be identical. Identical values can stand only once. Records with an inconclusive call do not appear. Calls of active or inactive are those of the source. How the source made its calls: active means hit-call score of the fitted dose curve at least 0.9, where 1 is the maximum; inconclusive means response in the unintended direction; inactive means score below 0.9.

This experiment is described as follows: TOX21_p53_BLA_p2_viability: Viability Assessment in the Tox21 HCT-116 p53 Agonism Beta-lactamase Assay, Phase 2 (AID 2283591).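 Further: compound exposure lasted 16 h at 37 °C; actives lower the ATP signal meaning cytotoxicity.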 The gist of the method:
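HCT116 p53-bla cells, 4000/well, dosed after 5 h plating (217-fold dilution of DMSO stocks) and incubated 16 h at 37C. Viability taken as cellular ATP by CellTiter-Glo luminescence after 30 min RT; signal loss marks cytotoxicity.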
In the case of `COc1cccc([C@H](O)C2CCN(CCc3ccc(F)cc3)CC2)c1OC`, the molecule was called inactive.

For `OC12N=C(c3ccccc3)SC1Cc1cc(Cl)ccc12` (centres undefined), the result was inactive.

With `Oc1ccc2ccccc2c1`, the result was inactive.

For `Cc1oc2c(NC(=O)c3c(Cl)cccc3Cl)cccc2c1C(C)(C)O`, the molecule was classed as inactive.

As to `CCCCCCCC[Si](OCC)(OCC)OCC`, the molecule was called inactive.

Regarding `Clc1cc(Cl)c2c(c1)N=C1CCCCCN1C2`, the outcome was inactive.

Take `c1ccc2ccccc2c1`: the outcome was inactive.

Consider `O=C(O)Cn1c(=O)n(Cc2ccc(Br)cc2F)c(=O)c2ccc(Cl)cc21`, for which the call was inactive.

Regarding `O=c1[nH]sc2ccccc12`, the call was inactive.

`CCCCCCCCCCCO`: the outcome was inactive.

One may read the AC50 as the concentration giving half of the maximal activity seen. As to `CN(C)c1ccc(C(=C2C=CC(=[N+](C)C)C=C2)c2ccc(N(C)C)cc2)cc1`, the concentration at half-maximal activity (AC50) is 23.6 µM (active) and 19.1 µM (active) and 23 µM (active).

Take `CCO[Si](CCCNC(N)=O)(OCC)OCC`: the molecule was classed as inactive.

For `Cc1ncc(CO)c(CO)c1O`, the molecule was called inactive.

Take `CCOC(=O)O[C@H](C)OC(=O)c1ccc2c(c1)cc(C(=O)NC1CCN(C(C)C)CC1)n2Cc1cc(-c2ccc(Cl)s2)on1`: the concentration at half-maximal activity (AC50) is 16.1 µM (active).

In the case of `C[C@]12CC[C@@H]3c4ccc(O)cc4CC[C@H]3[C@@H]1CC[C@H]2O`, the call was inactive.

As for `c1ccc(C[n+]2cccc3ccccc32)cc1`, the call was inactive.

With `CC(C)(C)c1cc(/C=C2\SC(N)=NC2=O)cc(C(C)(C)C)c1O`, the AC50 was 77.9 µM (active).

For the molecule `CC[C@H](NC(=O)c1cc(F)ccc1NS(=O)(=O)c1cccc2cccnc12)c1ccccc1`, the call was inactive.

On to `Cc1ccc(C(C)C)cc1`, for which the result was inactive.

As for `CCCCOC(=O)CC(CC(=O)OCCCC)(OC(C)=O)C(=O)OCCCC`, the molecule was classed as inactive.

Turning to `CCCCCCCCCCCCO`, the call was inactive.

With `OCCO`, the outcome was inactive.

On to `O=c1ccc2ccccc2o1`, for which the molecule was classed as inactive.

Take `Cc1cc2c(cc1C(F)(F)F)N(C(=O)Nc1ccc(Oc3cccnc3C)nc1)CC2`: the outcome was inactive.

Take `O=C1O[C@H]([C@@H](O)CO)C(O)=C1O`: the outcome was inactive.

Take `Cc1occc1C(=O)Nc1ccc(C(=O)N2CCC(F)(F)/C(=C\C(=O)N3CCC(N4CCCCC4)CC3)c3ccccc32)cc1`: the outcome was inactive.

As for `CC(C)(O)c1ccc(CNC(=O)c2cccnc2Oc2ccc3nonc3c2)cc1`, the call was inactive.

Consider `CN1C(=O)CC[C@H]1c1cccnc1`, for which the molecule was classed as inactive.

As for `O=C(O)c1ccccc1C(=O)OCc1ccccc1`, the call was inactive.
